Calls of active or inactive are those of the source.
Tests used:
[1] = binders of probe aFSTL3 on microarray, primary screen, stem cell growth factor project, biochemical, small-molecule microarray, fluorescence 635/667 (AID 1064); conditions: higher = more signal;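 note: measures binding of the biotinylated anti-FSTL3 antibody to printed compounds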
[2] = binders from COS7 lysate, DM2A8 probe, primary screen, torsin A project, cell lysate, small-molecule microarray, fluorescence 635/667 (AID 1065); conditions: higher = more signal, COS7 lysate expressing mutant human TOR1A
[3] = binders of probe aFGF2 on microarray, primary screen, stem cell growth factor project, biochemical, small-molecule microarray, fluorescence 635/667 (AID 1067); conditions: higher = more signal;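 note: measures binding of biotinylated aFGF2 protein to printed compounds on slides; z-score merges feature fluorescence and signal-to-noise across triplicate slides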
[4] = binders of probe aFGF10 on microarray, primary screen, stem cell growth factor project, biochemical, small-molecule microarray, fluorescence 635/667 (AID 1071); conditions: higher = more signal;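 note: score merges 667 nm spot intensity and signal to noise from triplicate slides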
[5] = target: Neurogenic locus notch homolog protein 2 (Homo sapiens) (UniProt Q04721); test: Notch2 binders on small-molecule microarrays, primary screen, biochemical, small-molecule microarray, 635 nm fluorescence, stem cell growth factors (AID 1073); conditions: Notch2 binding, higher = more signal
Neurogenic locus notch homolog protein 2 (Homo sapiens), sequence (Q04721 whole entry, looked up, canonical isoform): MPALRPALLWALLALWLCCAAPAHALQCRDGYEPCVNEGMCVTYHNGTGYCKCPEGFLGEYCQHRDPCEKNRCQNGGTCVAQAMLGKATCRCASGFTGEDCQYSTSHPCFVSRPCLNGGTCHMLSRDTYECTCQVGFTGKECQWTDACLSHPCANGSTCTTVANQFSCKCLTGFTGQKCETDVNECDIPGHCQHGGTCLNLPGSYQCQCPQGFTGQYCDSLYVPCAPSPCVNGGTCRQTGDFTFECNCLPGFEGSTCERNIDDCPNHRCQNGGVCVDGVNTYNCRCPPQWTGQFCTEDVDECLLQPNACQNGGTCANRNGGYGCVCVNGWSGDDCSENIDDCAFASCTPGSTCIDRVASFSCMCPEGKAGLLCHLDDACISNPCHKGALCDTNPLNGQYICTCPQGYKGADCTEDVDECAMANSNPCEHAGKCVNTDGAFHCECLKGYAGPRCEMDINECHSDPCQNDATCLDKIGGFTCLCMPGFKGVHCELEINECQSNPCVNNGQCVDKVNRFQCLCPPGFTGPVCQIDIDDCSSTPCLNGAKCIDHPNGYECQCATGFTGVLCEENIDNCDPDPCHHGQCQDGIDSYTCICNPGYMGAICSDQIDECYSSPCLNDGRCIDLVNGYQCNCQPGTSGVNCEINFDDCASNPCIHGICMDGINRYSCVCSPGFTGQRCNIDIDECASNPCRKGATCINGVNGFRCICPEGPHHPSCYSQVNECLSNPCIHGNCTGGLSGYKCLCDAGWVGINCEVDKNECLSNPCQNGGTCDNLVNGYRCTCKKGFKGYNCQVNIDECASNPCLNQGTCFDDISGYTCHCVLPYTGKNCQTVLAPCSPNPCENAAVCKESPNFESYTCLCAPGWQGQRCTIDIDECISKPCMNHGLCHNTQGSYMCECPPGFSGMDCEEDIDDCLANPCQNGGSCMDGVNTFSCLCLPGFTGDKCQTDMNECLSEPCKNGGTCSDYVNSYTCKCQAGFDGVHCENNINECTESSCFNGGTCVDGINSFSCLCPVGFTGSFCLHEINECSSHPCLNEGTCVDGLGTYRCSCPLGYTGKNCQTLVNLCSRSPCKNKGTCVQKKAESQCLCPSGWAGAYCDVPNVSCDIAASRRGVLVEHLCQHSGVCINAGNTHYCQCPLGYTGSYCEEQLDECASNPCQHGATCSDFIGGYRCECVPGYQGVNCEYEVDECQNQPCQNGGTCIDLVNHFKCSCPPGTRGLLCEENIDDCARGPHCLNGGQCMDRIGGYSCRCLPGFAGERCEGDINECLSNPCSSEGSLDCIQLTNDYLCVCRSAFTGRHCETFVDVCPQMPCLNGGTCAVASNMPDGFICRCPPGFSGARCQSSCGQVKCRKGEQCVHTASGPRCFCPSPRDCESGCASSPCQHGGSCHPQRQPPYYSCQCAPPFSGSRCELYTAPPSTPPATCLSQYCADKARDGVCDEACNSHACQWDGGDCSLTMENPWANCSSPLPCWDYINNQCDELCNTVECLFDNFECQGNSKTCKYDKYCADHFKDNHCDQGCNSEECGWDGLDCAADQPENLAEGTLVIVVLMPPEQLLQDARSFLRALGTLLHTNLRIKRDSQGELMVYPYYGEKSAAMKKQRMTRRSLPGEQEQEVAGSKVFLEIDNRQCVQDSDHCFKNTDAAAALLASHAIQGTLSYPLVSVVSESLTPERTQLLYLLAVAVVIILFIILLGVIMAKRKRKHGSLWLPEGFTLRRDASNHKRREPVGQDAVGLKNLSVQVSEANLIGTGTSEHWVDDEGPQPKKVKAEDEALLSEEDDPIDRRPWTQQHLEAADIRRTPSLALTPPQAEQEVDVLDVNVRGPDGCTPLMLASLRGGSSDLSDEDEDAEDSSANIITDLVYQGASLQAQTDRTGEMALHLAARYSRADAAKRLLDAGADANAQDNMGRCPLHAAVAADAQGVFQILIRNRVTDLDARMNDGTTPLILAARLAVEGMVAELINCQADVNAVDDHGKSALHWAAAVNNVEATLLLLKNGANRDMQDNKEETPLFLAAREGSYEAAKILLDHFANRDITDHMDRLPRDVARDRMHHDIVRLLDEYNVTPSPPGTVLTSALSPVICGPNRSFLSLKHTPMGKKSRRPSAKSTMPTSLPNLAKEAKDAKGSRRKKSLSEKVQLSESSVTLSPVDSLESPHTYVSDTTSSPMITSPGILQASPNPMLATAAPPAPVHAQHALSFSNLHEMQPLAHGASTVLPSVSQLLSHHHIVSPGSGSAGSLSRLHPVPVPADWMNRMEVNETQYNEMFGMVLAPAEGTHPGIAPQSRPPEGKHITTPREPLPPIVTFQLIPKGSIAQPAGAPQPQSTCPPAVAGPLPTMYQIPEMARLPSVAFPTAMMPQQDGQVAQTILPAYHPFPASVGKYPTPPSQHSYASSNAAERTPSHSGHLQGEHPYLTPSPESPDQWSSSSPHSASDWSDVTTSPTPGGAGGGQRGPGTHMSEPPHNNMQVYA

[6] = target: Pro-neuregulin-1, membrane-bound isoform (Homo sapiens) (UniProt Q02297); test: NRG1 binders on small-molecule microarrays, primary screen, psychiatric disease protein project, biochemical, small-molecule microarray, fluorescence 635/667 (AID 1075); conditions: NRG1 binding, 635 nm fluorescence, higher = more signal;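 note: score combines 667 nm spot fluorescence with signal to noise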
Pro-neuregulin-1, membrane-bound isoform (Homo sapiens), sequence (Q02297 whole entry, looked up, the tested form may be a part, canonical isoform): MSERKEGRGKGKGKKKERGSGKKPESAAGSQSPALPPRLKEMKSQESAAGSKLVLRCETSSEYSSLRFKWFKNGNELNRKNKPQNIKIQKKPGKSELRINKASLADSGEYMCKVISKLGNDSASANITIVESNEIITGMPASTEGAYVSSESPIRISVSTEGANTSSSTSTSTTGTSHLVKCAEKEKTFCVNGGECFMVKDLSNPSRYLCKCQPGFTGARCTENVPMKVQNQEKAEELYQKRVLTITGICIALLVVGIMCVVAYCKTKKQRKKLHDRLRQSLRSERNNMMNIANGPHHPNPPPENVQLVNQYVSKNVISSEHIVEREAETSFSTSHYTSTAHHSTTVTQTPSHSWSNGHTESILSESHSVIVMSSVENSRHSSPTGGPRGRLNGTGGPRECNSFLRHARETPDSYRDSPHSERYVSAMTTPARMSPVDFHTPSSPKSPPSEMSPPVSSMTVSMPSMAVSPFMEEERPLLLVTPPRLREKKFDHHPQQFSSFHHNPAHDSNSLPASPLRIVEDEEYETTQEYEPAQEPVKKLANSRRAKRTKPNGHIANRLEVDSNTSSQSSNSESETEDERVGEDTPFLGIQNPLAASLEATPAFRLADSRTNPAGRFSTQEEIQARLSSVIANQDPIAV

[7] = tested on: Neuregulin-1 EGF-like domain; test: binders of neuregulin-1 EGF-like domain, primary screen, biochemical, small-molecule microarray, 635 nm fluorescence (AID 1081); conditions: small-molecule microarray binding, higher = more signal;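 note: binding of the protein to compounds printed on small-molecule microarray slides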
[8] = FRG1 promoter luciferase signal modulators, primary screen, FRG1 inhibition for FSHD, cell-based, C2C12 myotubes, firefly/Renilla luciferase, luminescence (AID 1084); conditions: higher = more signal, called active from +8 up or from −8 down
[9] = binders of probe aFST on microarray, primary screen, stem cell growth factor project, biochemical, small-molecule microarray, fluorescence 635/667 (AID 1086); conditions: higher = more signal;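 note: score merges 667 nm fluorescence with signal-to-noise of each printed compound spot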
[10] = binders of probe aHhip on microarray, primary screen, stem cell growth factor project, biochemical, small-molecule microarray, fluorescence 635/667 (AID 1087); conditions: higher = more signal;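 note: score merges spot fluorescence at 667nm with spot signal to noise ratio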

SMILES | composite z-score [1] | composite z-score [2] | composite z-score [3] | composite z-score [4] | composite z-score [5] | composite z-score [6] | composite z-score [7] | z-score [8] | composite z-score [9] | composite z-score [10]
O=c1oc(-c2ccccc2)nc2cc(Br)ccc12 | -0.0862 | 0.0961 | -0.103 | 0.298 | 0.325 | -0.0187 | 0.52 | -0.409 (inactive) | 0.127 | -0.287
COCCOC(=O)N1C(=O)[C@@]2(c3cc(C#CCC(C(=O)OC)C(=O)OC)ccc31)[C@H](c1ccccc1OCCO)N1[C@H](c3ccccc3)[C@H](c3ccccc3)OC(=O)[C@H]1[C@@H]2C(N)=O | -0.0037 | 0.532 | 0.0495 | 1.17 | 0.923 | 1.42 | 1.21 | -0.885 (inactive) | 0.0716 | 0.107
COc1ccc(C(=O)Nc2cccc(CN3C(=O)[C@@]4(O[C@@H](CCn5cc(CCO)nn5)[C@H]([Si](C)(C)c5ccc(OC)cc5)[C@H]4C)c4ccccc43)c2)cc1 | -0.115 | 0.485 | -0.0381 | 0.205 | 1.12 | 1.08 | 1.11 | -3.09 (inactive) | 0.407 | -0.0994
NCCCCCCNC(=O)[C@H]1C[C@H]2C(=O)NCC(=O)N2[C@H]1c1cccc(OCCO)c1 | -0.196 | 0.615 | -0.0647 | 0.477 | 0.363 | 0.933 | 1.13 | 1.03 (inactive) | 0.0417 | -0.0994
C=C[C@@H](COC(C)=O)N(Cc1ccc([N+](=O)[O-])cc1)S(=O)(=O)c1ccc(Br)cc1 | 0.381 | -0.339 | 0.0258 | 0.642 | 1.1 | 0.668 | 1.12 | -1.5 (inactive) | 0.804 | -0.21
O=C1N(CCS(=O)(=O)c2ccccc2)Cc2ccccc2[C@H]2OC(c3ccc(OCCCO)cc3)=N[C@@]12CCS(=O)(=O)c1ccccc1 | 1.11 | 0.994 | 0.145 | 0.784 | 1.37 | 1.62 | 1.36 | -2.53 (inactive) | 0.593 | -0.189
COCCOC(=O)N1C(=O)[C@@]2(c3ccccc31)[C@H](c1ccc(O)cc1)N1[C@H](c3ccccc3)[C@H](c3ccccc3)OC(=O)[C@H]1[C@@H]2C(=O)N1CCc2cc(OC)c(OC)cc2C1 | 0.21 | 0.0749 | 0.0631 | 0.691 | 1.15 | 1.08 | 0.938 | -1.47 (inactive) | 1.05 | -0.179
COc1ccc([Si](C)(C)[C@H]2[C@H](CCn3cc([C@H](O)c4ccccc4)nn3)O[C@@]3(C(=O)N(Cc4cccc(N5CCC5=O)c4)c4ccccc43)[C@@H]2C)cc1 | 0.386 | 0.238 | -0.0894 | 0.164 | -0.404 | -0.0001 | 0.557 | -1.99 (inactive) | -0.0509 | -0.191
O=C1C2C=CC(C(O)c3cccs3)N(Nc3ccccc3F)C2C(=O)N1c1ccccc1 (stereo not given) | -0.111 | 0.28 | -0.0951 | 0.711 | 0.92 | 1.07 | 1.17 | 0.69 (inactive) | 0.267 | -0.196
CC(=O)NCCCC[C@@H]1NC(=O)[C@H]2C[C@@H](C(=O)NCCCCCC[N+](C)(C)C)[C@@H](c3cccc(OCCO)c3)N2C1=O | -0.374 | 0.645 | -0.0894 | 0.245 | 0.117 | 1.5 | 1.42 | 5.18 (inactive) | -0.0568 | -0.201
CC(C)=CCCC(C)=CC(O)C1C=CC2C(=O)N(c3ccccc3)C(=O)C2N1Nc1ccccc1 (stereo not given) | 0.475 | 0.135 | 0.155 | 1.16 | 1.64 | 1.17 | 1.06 | -2.84 (inactive) | 1.6 | 0.0497
Cc1c(NC(=O)CC#N)c(=O)n(-c2ccccc2)n1C | -0.436 | 0.114 | -0.0996 | 0.374 | 0.348 | 0.379 | 0.483 | 1.66 (inactive) | 0.404 | -0.498
CCCN1C(=O)[C@@]2(CCC(=O)OC(C)(C)C)N=C(c3ccc(OCCCO)cc3)O[C@H]2c2ccccc21 | -0.0952 | 0.108 | -0.0243 | 0.102 | 0.312 | 0.0163 | 0.959 | -1.22 (inactive) | 0.0225 | -0.191
O=C1O[C@H](c2ccccc2)[C@H](c2ccccc2)N2[C@H]1[C@@H](C(=O)NC[C@H](O)c1ccccc1)[C@]1(C(=O)Nc3ccc(C#CCCO)cc31)[C@H]2c1ccc(O)cc1 | 0.326 | -0.543 | -0.103 | -0.465 | -0.42 | 0.0538 | -0.51 | 0.08 (inactive) | -0.445 | 0.245
[N-]=[N+]=Nc1ccccc1[C@@H]1OC(c2ccc(OCCCO)cc2)=N[C@]1(CCS(=O)(=O)c1ccccc1)C(=O)N1CCOCC1 | 0.712 | 0.274 | 0.269 | 1.09 | 1.62 | 1.95 | 1.24 | -0.246 (inactive) | 1.89 | -0.123
C=CC(=C)C1=CCO[C@@H]1[C@H]1CCCN1S(=O)(=O)c1ccccc1[N+](=O)[O-] | -0.552 | 0.162 | -0.0716 | 0.138 | 1.07 | 0.832 | 1.01 | -0.788 (inactive) | 0.358 | -0.271
CCCCCN1CC=CC23O[C@@H]4/C=C\CCC(C)OC(=O)C4[C@H]2C(=O)N(CCCCCO)[C@@H]3C1=O (stereo not given in full) | -0.0551 | 0.698 | -0.0871 | -0.524 | -0.862 | 0.948 | -0.69 | 0.312 (inactive) | -0.467 | 0.344

SMILES | composite z-score [1] | composite z-score [2] | composite z-score [3] | composite z-score [4] | composite z-score [5] | composite z-score [6] | composite z-score [7] | z-score [8] | composite z-score [9] | composite z-score [10]
O=C1O[C@H](c2ccccc2)[C@H](c2ccccc2)N2[C@H]1[C@@H](C(=O)Nc1nc3ccccc3s1)[C@]1(C(=O)Nc3ccccc31)[C@H]2c1ccc(O)cc1 | -0.423 | 0.108 | -0.0516 | 0.405 | 1.13 | 1.43 | 1.25 | 0.678 (inactive) | 0.521 | -0.149
Cc1ccc([C@H]2C(C(=O)O)=C[C@@H](C)N2S(=O)(=O)c2ccc(C)cc2)cc1 | 0.247 | -0.36 | -0.0867 | -0.337 | -0.0054 | 1.52 | 0.962 | -0.282 (inactive) | -0.882 | -0.201
COc1ccc(C(O)C2C=CC3C(=O)N(C)C(=O)C3N2Nc2ccccc2)cc1OCc1ccccc1 (stereo not given) | 0.008 | 0.174 | 0.0258 | 0.386 | 1.28 | 1.94 | 1.31 | -1.1 (inactive) | 0.346 | 0.208
CCC(CC)C(O)C1C=CC2C(=O)N(c3ccccc3)C(=O)C2N1Nc1ccc(C#N)cc1 (stereo not given) | 1.07 | 0.693 | 0.326 | 0.884 | 1.64 | 1.77 | 1.29 | -1.02 (inactive) | 1.22 | -0.271
C=CCC(OC(C)=O)[C@@H]1[C@@H](N(Cc2ccc(-c3ccccc3)cc2)C(=O)Cc2ccc(OC)cc2)c2cc(OCCCO)ccc2N1C(=O)c1ccc2ccccc2n1 (stereo not given in full) | 0.0604 | -0.11 | -0.0074 | -0.0502 | 0.0378 | -0.111 | -0.271 | -0.83 (inactive) | 0.411 | -0.0994
COc1ccc(NN2C(C(O)c3ccc(OC)c(OCc4ccccc4)c3)C=CC3C(=O)N(C4CCCCC4)C(=O)C32)cc1 (stereo not given) | 0.243 | -0.116 | 0.136 | 0.395 | 1.56 | 1.4 | 0.936 | 0.0498 (inactive) | 0.857 | 0.0749
CC(C)OC(=O)CC(=O)CC(O)c1ccc(C#N)cc1 (stereo not given) | 0.401 | 0.435 | 0.0798 | 0.356 | 1.29 | 0.366 | 0.552 | -0.711 (inactive) | 0.712 | 0.0722
CCCCC=C[C@@H](NC(=O)c1ccc(C(=O)OC)cc1)c1ccccc1 | 0.026 | 0.0108 | -0.116 | 0.213 | 1.31 | 0.919 | 0.903 | 1.86 (inactive) | 0.474 | -0.189
C=CCC(OC(C)=O)[C@@H]1[C@@H](N(Cc2ccc(-c3ccccc3)cc2)C(=O)Cc2ccc(F)cc2)c2cc(OCCCO)ccc2N1C(=O)c1ccc2ccccc2n1 (stereo not given in full) | -0.12 | -0.0608 | 0.0198 | -0.372 | 0.0329 | 0.164 | -0.421 | -0.649 (inactive) | 0.167 | 0.0623
Cc1ccccc1C(O)C1C=CC2C(=O)N(C)C(=O)C2N1Nc1ccccc1 (stereo not given) | 0.413 | 0.526 | -0.0035 | 0.0865 | 1.22 | 2.05 | 1.14 | 0.772 (inactive) | 0.842 | -0.0994
N#Cc1ccc(NN2C(C(O)c3cccs3)C=CC3C(=O)N(c4ccccc4)C(=O)C32)cc1 (stereo not given) | 0.106 | 0.145 | 0.0887 | 0.546 | 1.47 | 1.93 | 1.06 | -0.911 (inactive) | 0.632 | -0.236
CC(C)(C)N1CC=CC23O[C@@H]4C=CCOC(=O)[C@@H]4[C@H]2C(=O)N(CCCCCO)[C@@H]3C1=O (stereo not given in full) | 0.469 | -0.555 | -0.159 | -0.335 | -1.38 | 0.978 | 1.33 | 0.952 (inactive) | 0.411 | -0.339
C=C[C@H](C)[C@@H](O)c1ccc(O)c2ccccc12 | -0.161 | -0.0359 | 0.126 | -0.749 | -1 | -0.329 | -0.158 | -0.202 (inactive) | -1.03 | 0.0274
CN(C)C(=O)[C@@]1(CCC(=O)OC(C)(C)C)N=C(c2ccc(OCCCO)cc2)O[C@H]1c1ccccc1 | 1.01 | 2.11 | 0.112 | 0.31 | -0.282 | 1.92 | 1.33 | -0.624 (inactive) | 0.356 | 0.597
CCOC(=O)C[C@H]1[C@H](OC(=O)c2ccc(C(=O)c3ccccc3)cc2)[C@@H](NC(=O)C2CCCCC2)c2cc(OCCCO)ccc2N1C(=O)c1ccccc1 | -0.379 | -0.248 | -0.0478 | 0.494 | 1.02 | 0.857 | 0.95 | -0.541 (inactive) | 0.253 | 0.682
O=C1O[C@H](c2ccccc2)[C@H](c2ccccc2)N2[C@H]1[C@@H](C(=O)O)[C@]1(C(=O)Nc3ccc(C#CC4(O)CCCCCC4)cc31)[C@H]2c1ccc(OCCO)cc1 | -0.133 | -0.337 | 0.0201 | 0.564 | 0.263 | 1.85 | 1.14 | 1.11 (inactive) | 1.07 | -0.0994
O=C1OCCC/C=C\[C@H]2OC34C=CCN(Cn5nnc6ccccc65)C(=O)[C@H]3N(CCCCCO)C(=O)[C@@H]4C12 (stereo not given in full) | 0.0227 | -0.126 | -0.145 | -0.821 | -0.919 | 0.865 | 0.443 | 0.406 (inactive) | -0.666 | -0.206
